About 79,000 compounds went through this panel and 15% of them were active in at least one assay; those are over-represented in the sample as a whole. Calls of active or inactive are those of the source. Cut-off read from the data, not from the text of the source: active = growth inhibition above about 70%; inactive = the rest.
Assays:
[1] = NCI Yeast Anticancer Drug Screen. Data for the rad50 strain (AID 155);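 note: 0% = growth of vehicle-only cultures of the same strain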; conditions: S. cerevisiae rad50 strain growth inhibition; at 50.0 µM; stronger effect = higher value
Procedure, shortened: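 Genetically altered yeast (DNA repair pathway); compound treatment; growth inhibition vs vehicle ctrl.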

[2] = NCI Yeast Anticancer Drug Screen. Data for the mec2-1 strain (AID 157); conditions: S. cerevisiae mec2-1 strain, at 50.0 µM, stronger effect = higher value
Procedure, shortened: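 Vehicle-treated cultures served as reference for growth inhibition of compound-exposed mec2-1 yeast.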

[3] = NCI Yeast Anticancer Drug Screen. Data for the sgs1 mgt1 strain (AID 161);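 note: 0% = growth of cultures given vehicle only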; conditions: S. cerevisiae sgs1 mgt1 strain, at 50.0 µM, stronger effect = higher value
Procedure, shortened: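 Mutant yeast exposed to compound; growth scored against vehicle-only wells.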

[4] = NCI Yeast Anticancer Drug Screen. Data for the cln2 rad14 strain (AID 165);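 note: 0% = growth equal to vehicle treated cultures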; conditions: S. cerevisiae cln2 rad14 strain, at 50.0 µM, stronger effect = higher value
Procedure, shortened: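 Each compound was tested on cln2 rad14 yeast. Inhibition of growth was calculated against vehicle-exposed controls.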

[5] = NCI Yeast Anticancer Drug Screen. Data for the bub3 strain (AID 167); conditions: S. cerevisiae bub3 mutant strain, at 50.0 µM, stronger effect = higher value
Procedure, shortened: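 Yeast carrying a defined mutation is treated with each compound, and growth is compared with that of vehicle-exposed cells to give inhibition.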

[6] = NCI Yeast Anticancer Drug Screen. Data for the mlh1 rad18 strain (AID 175); conditions: S. cerevisiae mlh1 rad18 strain growth inhibition; at 50.0 µM; stronger effect = higher value
Procedure, shortened: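 Vehicle-treated cultures served as the reference for growth inhibition in a yeast strain carrying DNA damage repair alterations exposed to each compound.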

Measured: growth inhibition

O=S1Nc2ccccc2[C@H]2[C@@H]1[C@H]1O[C@@H]2c2ccccc21 (stereo partly specified)
inactive: [1] -3.6% | [2] -5.65% | [3] -23.6% | [4] -27.6% | [5] -6.6% | [6] -0.85%

Cc1cc(OC(N)=S)cc(C)c1Cl
inactive: [1] 20.6% | [2] 4.2% | [3] 7.6% | [4] -6.25% | [5] 3.4% | [6] -2.1%

CC1CC(=O)Nc2ncnc(N)c21 (stereo unspecified)
inactive: [1] -25.1% | [2] -2.45% | [3] 2.3% | [4] -4.7% | [5] 5.3% | [6] -9%

O=C(Nc1ccc(Cl)c(C(F)(F)F)c1)C(=O)c1c(O)c2ccccc2oc1=O
inactive: [1] 9.85% | [2] 4.7% | [3] -11.7% | [4] -38.5% | [5] -19.1% | [6] 5.3%

C=C(Cl)CSc1ncnc2nc[nH]c12
inactive: [1] 34.5% | [2] 22.9% | [3] 18.2% | [4] 8.05% | [5] 30.6% | [6] 36.4%

CN(C)CC1CC(O)C(CN(C)C)CC1O (stereo unspecified)
inactive: [1] -6.2% | [2] -13.4% | [3] -20.2% | [4] -6.15% | [5] -6.25% | [6] -8.95%

CCOC(=O)NC(=O)c1cn(CCN2CCN(C(=O)CCCCCCCCCCNc3ncnc4nc[nH]c34)CC2)c(=O)[nH]c1=O
inactive: [1] -18.5% | [2] -6.75% | [3] -12.8% | [4] -25.6% | [5] 0.05% | [6] -14.2%

NC(=S)NO
inactive: [1] -1.85% | [2] -3.8% | [3] 2.35% | [4] 22.6% | [5] 8% | [6] -19.9%

CCOC(=O)c1[nH]c(C)c(/C(C)=N\NC(N)=O)c1C
inactive: [1] -20.2% | [2] -14.7% | [3] -7.4% | [4] -20.9% | [5] 8% | [6] 10.5%

ONc1ccccc1
inactive: [1] 15.3% | [2] 6.1% | [3] 11.8% | [4] 16.7% | [5] 28.1% | [6] 16.6%

CC(=O)OCC1OC(n2cc(F)c(=O)[nH]c2=O)C(OC(C)=O)C1OC(C)=O (stereo unspecified)
inactive: [1] 28.9% | [2] 3.2% | [3] -13.1% | [4] 43.2% | [5] -16.4% | [6] -26.4%

CC(=O)OCC1OC(Cl)C(OC(=O)C(Cl)(Cl)Cl)C(OC(C)=O)C1OC(C)=O (stereo unspecified)
inactive: [1] 2.8% | [2] 0.2% | [3] -13.6% | [4] -0.95% | [5] -2.65% | [6] -9.45%

O=[N+]([O-])c1ccccc1S(=O)c1ccccc1 (stereo unspecified)
inactive: [1] -1.65% | [2] -0.15% | [3] -4.3% | [4] 11.2% | [5] -6.5% | [6] -6.25%

Cc1ccc(S(=O)CC(CF)OCn2cc(C)c(=O)[nH]c2=O)cc1 (stereo unspecified)
inactive: [1] 1.6% | [2] 6.65% | [3] -42.6% | [4] 10.2% | [5] -16.1% | [6] -53%

CC(C)(C)NCC(CN1CCOCC1)C(=O)c1ccccc1 (stereo unspecified)
active: [2] 70.1% | [5] 74.2% | [6] 90.2%
inactive: [1] 48.5% | [3] 57% | [4] 52.6%

COc1cc2ccc(=O)oc2cc1O
inactive: [1] 14.6% | [2] 9.35% | [3] 9.05% | [4] 19.4% | [5] 16.4% | [6] 4.05%

CCN(CC)N=Nc1ccc(S(N)(=O)=O)cc1
inactive: [1] 8.25% | [2] 12.6% | [3] 16.1% | [4] 38% | [5] -5.1% | [6] 14.6%

C/C(CCc1ccccc1)=N/Nc1ccc([N+](=O)[O-])cc1[N+](=O)[O-]
inactive: [1] 0.65% | [2] -4.75% | [3] 10.2% | [4] 0.05% | [5] 13.4% | [6] -4.55%

O=C(NC(Cc1ccccc1)C(=O)N1CCOCC1)c1ccccc1 (stereo unspecified)
inactive: [1] 6.1% | [2] 12.6% | [3] -1.35% | [4] 3.2% | [5] 1.85% | [6] -0.35%

O=C1CCc2nc(=O)c3c4ccccc4ccc3n21
inactive: [1] 3.95% | [2] 1.55% | [3] -5.35% | [4] -36.5% | [5] -3.95% | [6] -0.2%

O=C(Nc1cccc(C(F)(F)F)c1)c1ccco1
inactive: [1] 34.5% | [2] 9.75% | [3] 28.7% | [4] 3.55% | [5] 11.1% | [6] 17%

O=C(Cc1ccc([N+](=O)[O-])cc1)ON1C(=O)CCC1=O
inactive: [1] -11.8% | [2] 2.65% | [3] -4.65% | [4] -18.9% | [5] -20.1% | [6] 6%

CC1C2=C(CC(C)(C)CC2=O)OC2=C1C(=O)CC(C)(C)C2
inactive: [1] -16.1% | [2] -7.9% | [3] -7.8% | [4] -5.3% | [5] 4.65% | [6] -3.5%

O=C1c2ccccc2C(=O)c2nc3ccc(Cl)cc3cc21
inactive: [1] -12.3% | [2] -18.4% | [3] 1.35% | [4] 21.3% | [5] -12.5% | [6] -10.8%

CC(=O)Nc1nnc(C)o1
inactive: [1] -0.85% | [2] -3.5% | [3] -1.55% | [4] -40.6% | [5] 10.3% | [6] -2.05%

[Br][Pt+2][Br].[NH-]c1cccc(F)c1.[NH-]c1cccc(F)c1
inactive: [1] 50.9% | [2] 11.4% | [3] 39.4% | [4] 6.4% | [5] 5.65% | [6] 46.3%

COC(=O)N/N=C(\C)CC(=O)Nc1ccc(Cl)cc1
inactive: [1] -22.9% | [2] -32.6% | [3] -28.2% | [4] -5.95% | [5] -27.2% | [6] -43.7%

CN1c2ccc(C3N(C(=O)C(F)(F)F)C=CN3C(=O)C(F)(F)F)cc2Sc2cc(C3N(C(=O)C(F)(F)F)C=CN3C(=O)C(F)(F)F)ccc21
inactive: [1] -3.65% | [2] 1.15% | [3] -2% | [4] -6.9% | [5] 1.05% | [6] 19.9%

CCCNC(=O)c1ccccc1O
inactive: [1] 9.95% | [2] 3.05% | [3] 3.9% | [4] 1.4% | [5] 0.3% | [6] 7.45%

CC(=O)c1ccccc1NS(=O)(=O)c1ccc2nc(C)n(NS(=O)(=O)c3ccccc3C(C)=O)c(=O)c2c1
inactive: [1] 43.5% | [2] 19.6% | [3] -5.25% | [4] 7.2% | [5] 4.55% | [6] 28.6%

Cc1cccc2c1Oc1ccccc1C2NC(=O)OCCCl (stereo unspecified)
inactive: [1] 1.8% | [2] 13.1% | [3] 8.7% | [4] -37% | [5] 0.85% | [6] 12.8%

CCOC(=O)CNC(=O)C(Cc1ccccc1)NC(=O)c1ccccc1NC(=O)c1ccccc1 (stereo unspecified)
inactive: [1] 28.8% | [2] 20.8% | [3] 4.3% | [4] 13.3% | [5] 0.7% | [6] 22.2%

CN1CCN(S(=O)(=O)C(c2ccccc2)C2(O)CCCCC2)CC1 (stereo unspecified)
inactive: [1] -1.3% | [2] 10.2% | [3] 9.05% | [4] -6.25% | [5] -8.15% | [6] 12.2%

CC1(C)C2CCC1(C)C(NC(N)=O)C2 (stereo unspecified)
inactive: [1] -10% | [2] 6.45% | [3] -8.95% | [4] -6.6% | [5] 2.3% | [6] 10.5%

COC(=O)C1Cc2ccc(C)cc2C1=O (stereo unspecified)
inactive: [1] -37.7% | [2] -4.6% | [3] -1.95% | [4] 26.1% | [5] 15.4% | [6] -4.3%

C[Si](C)(C)OC=C1CCCCC1
inactive: [1] 12.1% | [2] -3.95% | [3] -3.55% | [4] -29.2% | [5] -21.4% | [6] 9.7%

Cc1cc(C)c2ccc(NC(=O)CCC(=O)O)nc2n1
inactive: [1] -15.1% | [2] -32.5% | [3] 7.45% | [4] 10.7% | [5] -27.4% | [6] -13.4%

C=C(C)c1ccc(C(=C)C)cc1
inactive: [1] -45.9% | [2] -40.9% | [3] -38.2% | [4] -3.9% | [5] -23.9% | [6] -40.5%

CC[C@]12C=CCN3CCC4(c5cc([C@@]6(C(=O)OC)CC7CN(CCc8c6[nH]c6ccccc86)C[C@@H]6CCC[C@H]76)c(OC)cc5N(C)C4[C@](O)(C(=O)OC)C1OC(C)=O)C32 (stereo partly specified)
inactive: [1] -9.2% | [2] 3.8% | [3] -30.6% | [4] -22.1% | [5] -45% | [6] 9.3%

C/C(=C\c1ccccc1)C(=O)c1c(C)cc(C)cc1C
inactive: [1] 26.9% | [2] -2.9% | [3] 11.1% | [4] -0.2% | [5] -5.45% | [6] -11.8%

COC(=O)C1c2ccccc2CC(=O)N1NC(C)=O (stereo unspecified)
inactive: [1] 15.6% | [2] 1.65% | [3] -19.4% | [4] 9.65% | [5] 5.3% | [6] 10.4%

— PubChem BioAssay (NCI)
